Measured values published in PubChem BioAssay (Tox21).
Records with an inconclusive call do not appear. Activity calls are given as the source filed them. Unless noted, calls follow the shape of the dose curve; as a rule, active = well fitted curve in the direction sought with a large enough effect in the repeat runs; inconclusive = weak or mixed curves; inactive = no such curve, though single readings can be large; an effect the other way counts as inactive or inconclusive.

Key:
[1] = qHTS assay to identify small molecule agonists of the estrogen receptor alpha (ER-alpha) signaling pathway in the presence of an antagonist - cell viability counter screen (AID 1259386);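 also: cells exposed to compounds for 22 h at 37 °C before the viability read; nearly all actives have a fitted effect of over 30% in size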; also: potency is read from the fitted curve at half-maximal effect; as to activity change, negative = cytotoxicity: series mostly up to about 92 µM
How it was run: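 In this counter screen, compound effects on VM7Luc4E2 viability were tested in the presence of the antagonist ICI-182,780 at 10.0nM final. Compounds were dosed at 15 concentrations, exposure lasted 22hr, and the CellTiter-Fluor signal was read.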

[2] = biological target: Progesterone receptor (Homo sapiens) (UniProt P06401); experiment: qHTS assay to identify small molecule agonists of the progesterone receptor (PR) signaling pathway (AID 1346784; calls by dose curve; also: nearly all actives have a fitted effect of over 30% in size)
Progesterone receptor (Homo sapiens), sequence (P06401 whole entry, looked up): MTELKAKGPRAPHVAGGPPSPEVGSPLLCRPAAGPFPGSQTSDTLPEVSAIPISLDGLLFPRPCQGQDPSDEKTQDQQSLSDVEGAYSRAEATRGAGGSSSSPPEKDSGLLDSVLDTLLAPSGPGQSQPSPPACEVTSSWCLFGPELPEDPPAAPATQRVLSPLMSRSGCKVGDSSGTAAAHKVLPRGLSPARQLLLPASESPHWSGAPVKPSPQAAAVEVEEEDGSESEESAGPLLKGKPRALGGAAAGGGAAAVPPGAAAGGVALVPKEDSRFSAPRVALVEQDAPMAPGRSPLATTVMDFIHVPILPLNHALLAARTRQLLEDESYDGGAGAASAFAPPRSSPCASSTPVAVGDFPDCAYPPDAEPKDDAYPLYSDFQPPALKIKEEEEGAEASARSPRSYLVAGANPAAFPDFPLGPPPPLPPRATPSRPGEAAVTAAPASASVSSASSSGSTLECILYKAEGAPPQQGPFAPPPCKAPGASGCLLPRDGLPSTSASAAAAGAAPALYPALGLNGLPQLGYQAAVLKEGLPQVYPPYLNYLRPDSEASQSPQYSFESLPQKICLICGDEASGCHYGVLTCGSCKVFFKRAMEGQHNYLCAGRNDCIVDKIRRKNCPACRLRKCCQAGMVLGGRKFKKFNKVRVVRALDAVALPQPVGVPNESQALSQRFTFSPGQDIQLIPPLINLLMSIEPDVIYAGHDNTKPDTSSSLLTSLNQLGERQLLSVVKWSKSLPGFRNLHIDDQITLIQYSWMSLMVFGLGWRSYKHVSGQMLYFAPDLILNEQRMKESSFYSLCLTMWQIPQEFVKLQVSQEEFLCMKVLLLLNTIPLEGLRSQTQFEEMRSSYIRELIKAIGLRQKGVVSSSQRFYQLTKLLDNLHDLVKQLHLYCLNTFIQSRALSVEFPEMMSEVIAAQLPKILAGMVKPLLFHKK
How it was run: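 HEK 293T PR-UAS-bla reporter cells, 2% charcoal-stripped FBS; 6 hr settle at 37C/5% CO2, compound (DMSO) 16 hr, LiveBLAzer B/G FRET substrate 2 hr RT, fluorescence intensity read.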

[3] = biological target: Progesterone receptor (Homo sapiens) (UniProt P06401); experiment: qHTS assay to identify small molecule antagonists of the progesterone receptor (PR) signaling pathway (AID 1346795; active = well fitted inhibition curve with a large enough effect in the signal ratio in the repeat runs, not every such curve was filed as active; the % refers to the signal ratio)
How it was run: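 Beta-lactamase reporter, HEK293T PR-UAS-bla line; 2% charcoal-stripped FBS; 6 hr pre-incubation, 37C/5% CO2. Compound + R5020 1 nM final, 16 hr. LiveBLAzer B/G FRET substrate, 2 hr RT; fluorescence intensity read.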

[4] = qHTS assay to identify small molecule agonists of the progesterone receptor (PR) signaling pathway - cell viability counter screen (AID 1346799; calls by dose curve; also: nearly all actives have a fitted effect of over 45% in size; also: potency is read from the fitted curve at half-maximal effect)
How it was run: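 HEK293T PR-UAS-bla, 3,000 cells/well, 2% charcoal-stripped FBS; 6 h settle, compound 16 h at 37C/5% CO2; LiveBLAzer 2 h RT, then CellTiter-Glo 30 min RT, luminescence read.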

[5] = qHTS assay to identify small molecule antagonists of the TGF-beta/Smad signaling pathway - cell viability counter screen (AID 1346824); also: nearly all actives have a fitted effect of over 50% in size
How it was run: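 Cytotoxicity counter-screen run in the same wells as the beta-lactamase Smad reporter read: CellTiter-Glo luminescence after 30 min at room temperature. HEK 293T SBE-bla cells had 5 hr compound exposure at 37 C with TGF-beta1 (0.25 ng/mL stock).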

[6] = qHTS assay to identify small molecule agonists of the TGF-beta/Smad signaling pathway - cell viability counter screen (AID 1346829); also: top concentration of the series differs between compounds; nearly all actives have a fitted effect of over 45% in size
How it was run: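 Luminescence from CellTiter-Glo, read after a 30 min room-temperature incubation, gives cell viability of SBE-bla HEK 293T cells treated 5 hr with compounds at 37 C.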

[7] = qHTS assay to identify small molecule agonists of the TGF-beta/Smad signaling pathway (AID 1346859; active = well fitted activation curve with a large enough effect in the signal ratio in the repeat runs, not every such curve was filed as active; the % refers to the signal ratio; also: series mostly up to about 77 µM)
How it was run: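 Read-out: fluorescence at 460 and 530 nm (405 nm excitation) after a 2 hr room-temperature incubation with beta-lactamase FRET substrate. SBE-bla HEK 293T cells had been treated with test compounds for 5 hr at 37 C.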

[8] = biological target: Thyrotropin-releasing hormone receptor (Homo sapiens) (UniProt P34981); experiment: qHTS assay to identify small molecule agonists of the thyrotropin-releasing hormone receptor (TRHR) signaling pathway (AID 1346891; calls by dose curve;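 also: HEK293 cells expressing TRHR with calcium dye readout; series mostly up to about 58 µM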)
Thyrotropin-releasing hormone receptor (Homo sapiens), sequence (P34981 whole entry, looked up): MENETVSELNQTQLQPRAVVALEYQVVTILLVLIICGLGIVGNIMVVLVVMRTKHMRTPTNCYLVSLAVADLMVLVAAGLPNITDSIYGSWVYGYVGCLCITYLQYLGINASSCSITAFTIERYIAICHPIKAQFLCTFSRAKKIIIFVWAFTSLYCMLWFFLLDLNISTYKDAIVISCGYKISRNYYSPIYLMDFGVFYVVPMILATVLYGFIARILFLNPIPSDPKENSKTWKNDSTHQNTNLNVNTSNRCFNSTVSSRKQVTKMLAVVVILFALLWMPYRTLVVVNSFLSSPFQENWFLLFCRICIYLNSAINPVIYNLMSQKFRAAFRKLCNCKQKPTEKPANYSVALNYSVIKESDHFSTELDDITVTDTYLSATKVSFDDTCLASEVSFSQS
How it was run: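 HEK293/TRHR cells, 1500 per well, 18 h 37 °C; Ca dye 2 h 37 °C; pin-tool compound addition (agonist mode); kinetic fluorescence 3 min, 1 s reads; 15 concentrations, triplicate.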

[9] = Human pregnane X receptor (PXR) small molecule agonists, qHTS cell viability counter screen (AID 1346977); also: nearly all actives have a fitted effect of over 50% in size; also: potency is read from the fitted curve at half-maximal effect
How it was run: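 Fluorescence read-out (CellTiter-Fluor) of viability in PXR-Luc HepG2 cells, multiplexed with the luciferase agonist read. Compounds in DMSO added after 5hr plating; 24hr total exposure at 37C, 5% CO2.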

[10] = Caspase-3/7 induction in HepG2 cells by small molecules, qHTS assay (AID 1346978); also: nearly all actives have a fitted effect of over 15% in size
How it was run: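 Caspase-3/7 induction was measured by Caspase-Glo 3/7 luminescence (30 min, room temperature) after a 17 hr compound exposure of wild-type HepG2 cells seeded at 2,000 per well and pre-incubated 5 hr.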

[11] = Caspase-3/7 induction in CHO-K1 cells by small molecules, qHTS cell viability counter screen (AID 1346979); also: nearly all actives have a fitted effect of over 35% in size; also: potency is read from the fitted curve at half-maximal effect
How it was run: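 CHO-K1 wt, 1,500 cells/well; 5hr pre-incubation 37C/5% CO2; compound pin transfer (DMSO); 16hr exposure; CellTiter-Fluor added, 1hr, fluorescence read.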

[12] = Caspase-3/7 induction in CHO-K1 cells by small molecules, qHTS assay (AID 1346980); also: nearly all actives have a fitted effect of over 15% in size
How it was run: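 Luminescent Caspase-Glo 3/7 read (30min, room temperature) quantified apoptosis induction. Cells were wild-type CHO-K1, treated with compound for 17hr at 37 C and 5% CO2.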

[13] = Caspase-3/7 induction in HepG2 cells by small molecules, qHTS cell viability counter screen (AID 1346981); also: nearly all actives have a fitted effect of over 30% in size; also: potency is read from the fitted curve at half-maximal effect; as to activity change, negative = cytotoxicity: series mostly up to about 92 µM
How it was run: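 In this quantitative HTS counter screen, compounds delivered in DMSO were left on unmodified HepG2 cells for 16 hr at 37 C. Viability was then determined fluorometrically with CellTiter-Fluor, in parallel with caspase-3/7 induction in the same wells.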

[14] = biological target: Nuclear receptor subfamily 1 group I member 2 (Homo sapiens) (UniProt O75469); experiment: Human pregnane X receptor (PXR) small molecule agonists, qHTS assay (AID 1346982); also: nearly all actives have a fitted effect of over 35% in size; also: potency is read from the fitted curve at half-maximal effect
Nuclear receptor subfamily 1 group I member 2 (Homo sapiens), sequence (O75469 whole entry, looked up): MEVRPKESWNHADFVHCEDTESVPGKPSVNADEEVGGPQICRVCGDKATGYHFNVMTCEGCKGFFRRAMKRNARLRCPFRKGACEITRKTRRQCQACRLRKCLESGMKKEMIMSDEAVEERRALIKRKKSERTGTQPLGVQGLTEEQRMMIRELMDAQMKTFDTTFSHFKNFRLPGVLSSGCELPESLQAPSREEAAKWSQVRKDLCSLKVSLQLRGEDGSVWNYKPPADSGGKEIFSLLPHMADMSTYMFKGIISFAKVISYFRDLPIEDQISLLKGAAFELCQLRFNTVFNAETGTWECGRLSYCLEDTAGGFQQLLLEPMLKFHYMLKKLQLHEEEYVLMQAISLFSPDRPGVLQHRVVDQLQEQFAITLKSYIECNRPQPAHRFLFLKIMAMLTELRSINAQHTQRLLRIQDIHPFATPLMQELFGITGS
How it was run: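 Reporter HepG2 cells expressing PXR-Luc are cultured in charcoal-stripped FBS (5%), treated with compounds for 24 hr at 37 C, and assayed by ONE-Glo luminescence after 30 min at room temperature.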

[15] = biological target: Cytochrome P450 2D6 (Homo sapiens) (UniProt P10635); experiment: Cytochrome P450 Family 2 Subfamily D Member 6 (CYP2D6) small molecule antagonists: luciferase reporter qHTS assay (AID 1671196); also: nearly all actives have a fitted effect of over 50% in size; also: potency is read from the fitted curve at half-maximal effect; as to activity change, negative = inhibition: series mostly up to about 120 µM
Cytochrome P450 2D6 (Homo sapiens), sequence (P10635 whole entry, looked up): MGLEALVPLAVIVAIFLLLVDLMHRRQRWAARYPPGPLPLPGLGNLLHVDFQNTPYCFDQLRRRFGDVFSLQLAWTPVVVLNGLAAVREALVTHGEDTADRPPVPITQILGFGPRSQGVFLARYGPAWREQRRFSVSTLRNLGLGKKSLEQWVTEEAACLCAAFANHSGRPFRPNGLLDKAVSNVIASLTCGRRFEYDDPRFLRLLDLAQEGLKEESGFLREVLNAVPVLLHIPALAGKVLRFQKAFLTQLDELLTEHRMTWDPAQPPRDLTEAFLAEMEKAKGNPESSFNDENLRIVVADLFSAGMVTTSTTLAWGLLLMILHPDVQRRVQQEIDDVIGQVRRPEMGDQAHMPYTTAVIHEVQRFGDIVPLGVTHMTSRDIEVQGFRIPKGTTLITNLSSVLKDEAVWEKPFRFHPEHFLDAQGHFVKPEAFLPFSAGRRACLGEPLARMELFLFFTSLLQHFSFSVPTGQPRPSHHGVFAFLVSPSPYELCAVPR
How it was run: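 Test chemicals meet CYP2D6 plus proluciferin substrate (10 min, RT); NADPH regenerating solution then drives turnover for 1 h. Detection reagent halts the reaction; luminescence measured after 20 min.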

[16] = qHTS assay to identify small molecule antagonists of the progesterone receptor (PR) signaling pathway - cell viability counter screen (AID 1346798); also: series mostly up to about 92 µM; nearly all actives have a fitted effect of over 50% in size
How it was run: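 Luminescence readout (CellTiter-Glo, 30 min, RT) of viability in PR-UAS-bla HEK293T cells exposed to compound and R5020 agonist for 16 hr at 37C, 5% CO2; run in the same wells as the beta-lactamase reporter read.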

[17] = biological target: Thyrotropin-releasing hormone receptor (Homo sapiens) (UniProt P34981); experiment: qHTS assay to identify small molecule antagonists of the thyrotropin-releasing hormone receptor (TRHR) signaling pathway (AID 1346877; active = well fitted inhibition curve with a large enough effect in the repeat runs, not every such curve was filed as active; also: series mostly up to about 51 µM)
How it was run: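 Kinetic fluorescence (3 min, 1 s resolution) following stimulation with TRH at 1 nM final; HEK293 cells bearing human TRHR; 5 min compound preincubation at RT; concentration-response over 15 points, triplicates.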

[18] = biological target: Nuclear receptor subfamily 1 group I member 2 (Homo sapiens) (UniProt O75469); experiment: CYP3A4 induction through human pregnane X receptor (PXR) by small molecules, qHTS assay (AID 1346984); also: nearly all actives have a fitted effect of over 40% in size; also: potency is read from the fitted curve at half-maximal effect
How it was run: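 Induction measured in HepG2-based DPX-2 cells co-expressing human PXR and a CYP3A4 promoter-driven luciferase. After a 24-hour compound exposure, cells received CYP3A4 luciferin substrate at 3uM final for 3 hours, and light output was then recorded.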

[19] = biological target: Nuclear receptor subfamily 1 group I member 2 (Homo sapiens) (UniProt O75469); experiment: Human pregnane X receptor (PXR) activation by small molecules, qHTS assay (AID 1346985); also: nearly all actives have a fitted effect of over 40% in size; also: potency is read from the fitted curve at half-maximal effect
How it was run: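 DPX-2 cells (HepG2 co-transfected with a PXR response element and a CYP3A4-promoter luciferase construct) were seeded at 2,000 per well, rested 5 hr at 37C, then exposed to DMSO-dissolved compounds for 24 hr. Activation was read as luciferase luminescence.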
% is scaled to controls: 0 for no effect and ±100 for the full control effect.

CCC(C(=O)OCCN(CC)CC)c1ccccc1 (configuration not stated)
inactive: Potency [1] | Potency [2] | Potency [3] | Potency [4] | outcome [5] | outcome [6] | outcome [7] | Potency [8] | Potency [9] | Potency [10] | Potency [11] | outcome [12] | Potency [13] | Potency [14]
active: Potency [15] 3.09 µM

CCCC(=O)O[C@]1(C(=O)COC(=O)CC)CC[C@H]2[C@@H]3CCC4=CC(=O)CC[C@]4(C)[C@H]3[C@@H](O)C[C@@]21C
inactive: activity change, negative = cytotoxicity [1] 2.18% [at 19 µM] | activation [2] 3.7% [at 19 µM] | activity change, negative = cytotoxicity [16] -3.5% [at 18.9 µM] | activity change, negative = cytotoxicity [4] 17.2% [at 19 µM] | viability change, negative = cytotoxic [5] -0.584% [at 15.8 µM] | activity change, negative = cytotoxicity [6] -0.518% [at 15.8 µM] | activation [7] 5.59% [at 15.8 µM] | activity, negative = inhibition [17] -1.85% [at 10.5 µM] | activation [8] -0.132% [at 11.8 µM] | activity change, negative = cytotoxicity [9] 12.4% [at 19 µM] | caspase activation [10] -2.33% [at 19 µM] | activity change, negative = cytotoxicity [11] 11.7% [at 19 µM] | caspase-3/7 activation [12] 1.2% [at 19 µM] | activity change, negative = cytotoxicity [13] 3.19% [at 19 µM] | activation [14] -1.9% [at 19 µM] | activity change, negative = inhibition [15] -0.0142% [at 23.6 µM]

Cc1oncc1C(=O)Nc1ccc(C(F)(F)F)cc1
active: Potency [19] 0.708 µM | Potency [15] 31.7 µM
inactive: Potency [1] | Potency [2] | Potency [16] | Potency [4] | outcome [5] | outcome [6] | outcome [7] | Potency [9] | Potency [10] | Potency [11] | outcome [12] | Potency [13] | Potency [18]

CCN(CC)CCNC(=O)c1ccc(NC(C)=O)cc1
inactive: Potency [1] | Potency [2] | Potency [16] | Potency [4] | outcome [5] | outcome [6] | outcome [7] | outcome [17] | Potency [8] | Potency [9] | Potency [10] | Potency [11] | outcome [12] | Potency [13] | Potency [14] | Potency [18] | Potency [19]
active: Potency [15] 17.4 µM

CCCCCCCCCCCC[N+](C)(C)CC(=O)[O-]
active: Potency [4] 21.7 µM
inactive: Potency [1] | Potency [2] | Potency [3] | outcome [5] | outcome [7] | Potency [8] | Potency [9] | Potency [10] | Potency [11] | outcome [12] | Potency [13]

Cc1cc(S(=O)(=O)O)ccc1N=Nc1c(O)ccc2ccccc12
active: Potency [1] 27.3 µM | Potency [9] 24.3 µM | Potency [11] 27.3 µM | Potency [13] 30.6 µM | Potency [15] 39.9 µM
inactive: Potency [2] | Potency [3] | Potency [4] | outcome [5] | outcome [6] | outcome [7] | Potency [10] | outcome [12] | Potency [14]

COC(=O)c1cc(Cl)ccc1NS(=O)(=O)C(F)(F)F
inactive: Potency [1] | Potency [2] | Potency [16] | Potency [4] | outcome [5] | outcome [6] | outcome [7] | outcome [17] | Potency [8] | Potency [9] | Potency [10] | Potency [11] | outcome [12] | Potency [13] | Potency [14] | Potency [15]

Cc1ccnc2ccccc12
inactive: Potency [1] | Potency [2] | Potency [3] | Potency [4] | outcome [5] | Potency [8] | Potency [9] | Potency [10] | Potency [11] | outcome [12] | Potency [13]

C=C(C)C(=O)OCCOC(=O)CC(C)=O
inactive: Potency [1] | Potency [2] | Potency [16] | Potency [4] | outcome [5] | outcome [6] | outcome [7] | Potency [9] | Potency [10] | Potency [11] | outcome [12] | Potency [13] | Potency [14] | Potency [15]

Cc1cnc(C)c(C)n1
active: Potency [4] 28.6 µM
inactive: Potency [1] | Potency [2] | Potency [3] | outcome [5] | outcome [6] | outcome [7] | Potency [9] | Potency [10] | Potency [11] | outcome [12] | Potency [13] | Potency [14] | Potency [15]

O=C(Nc1ccccc1)Nc1ccccc1
inactive: Potency [1] | Potency [2] | Potency [16] | Potency [4] | outcome [5] | outcome [6] | outcome [7] | outcome [17] | Potency [8] | Potency [9] | Potency [10] | outcome [12] | Potency [13]
active: Potency [14] 4.88 µM | Potency [15] 28.4 µM

O=[N+]([O-])c1cccc(S(=O)(=O)NCCNS(=O)(=O)c2cccc([N+](=O)[O-])c2)c1
active: Potency [18] 7.94 µM | Potency [19] 14.1 µM
inactive: Potency [1] | Potency [2] | Potency [16] | Potency [4] | outcome [5] | outcome [6] | outcome [7] | outcome [17] | Potency [8] | Potency [9] | Potency [10] | Potency [11] | outcome [12] | Potency [13]

CCCCCCOC(=O)CCCCCCCC(=O)OCCCCCC
inactive: Potency [1] | Potency [2] | Potency [16] | Potency [4] | outcome [5] | outcome [6] | outcome [7] | outcome [17] | Potency [8] | Potency [9] | Potency [10] | Potency [11] | outcome [12] | Potency [13] | Potency [14] | Potency [15]

CCC(C)(C)C1CCC(O)CC1 (configuration not stated)
inactive: Potency [1] | Potency [2] | Potency [16] | Potency [4] | outcome [5] | outcome [6] | outcome [7] | Potency [9] | Potency [10] | Potency [11] | outcome [12] | Potency [13] | Potency [14] | Potency [15]

CC1=CC(=O)CC(C)(C)C1(O)/C=C/C(C)=C\C(=O)O (configuration not stated)
inactive: Potency [1] | Potency [2] | Potency [16] | Potency [4] | outcome [5] | outcome [6] | outcome [7] | outcome [17] | Potency [8] | Potency [9] | Potency [10] | Potency [11] | outcome [12] | Potency [13] | Potency [14] | Potency [15]
